Screening data (PubChem)
PV pol inh = poliovirus RdRp elongation inhibitors, primary screen, biochemical, fluorescence polarization, total intensity; poliovirus polymerase elongation; stronger effect = lower value; % elongation, % (compound at 16.7 µg/mL); actives 0.66% (n = 150,000); AID 588519, 2011; in the data active = % elongation below about 90%
MbtI inh = MbtI salicylate synthase inhibitors, primary screen, biochemical, fluorescence intensity | P9WFX0 | purified MbtI enzyme, fluorescence intensity read-out | inhibition, % (no concentration beside the values) | actives 0.89% (n = 100,000); in the data active = inhibition mostly above about 56%, no sharp cut-off; inactive = mostly below about 77%
MenB inh = M. tuberculosis MenB inhibitors, primary screen, biochemical, absorbance. 1,4-dihydroxy-2-naphthoyl-CoA synthase (Mycobacterium tuberculosis (strain ATCC 25618 / …. MenB enzyme assay, absorbance read-out. inhibition, % (no concentration beside the values). actives 0.43% (n = 100,000). AID 540299, 2011; in the data active = inhibition above about 21%, passing the limit was not always enough
Target sequence (P9WNP5 whole entry, looked up): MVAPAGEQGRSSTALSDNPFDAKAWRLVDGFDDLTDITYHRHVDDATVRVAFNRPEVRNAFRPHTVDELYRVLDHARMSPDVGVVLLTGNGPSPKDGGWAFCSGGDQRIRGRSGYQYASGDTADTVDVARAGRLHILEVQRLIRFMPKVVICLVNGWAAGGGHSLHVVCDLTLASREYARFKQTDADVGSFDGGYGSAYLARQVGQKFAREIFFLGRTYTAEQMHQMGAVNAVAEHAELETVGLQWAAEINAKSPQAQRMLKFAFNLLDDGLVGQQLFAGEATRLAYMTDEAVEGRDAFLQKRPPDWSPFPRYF
Numbers stand for hits. A selection: hits, their analogues and other compounds. The true share with any hit is near 1.5%.

Results for CCN1CCN(c2ccc(Cl)cc2NC(=O)C2CCCN2C(=O)c2cccs2)CC1 (stereo unspecified) ?
PV pol inh: inactive; MbtI inh: inactive; MenB inh: inactive

Results for O=C(Nc1n[nH]c(=S)s1)c1ccccc1 ?
PV pol inh: inactive; MbtI inh: inactive; MenB inh: inactive

What do the screens show for `CN1/C(=C/C=C(C#N)C#N)C=Cc2ccccc21`?
PV pol inh: inactive; MbtI inh: inactive; MenB inh: inactive

Results for CCN1CCCC1CNc1ncnc2c1cnn2-c1ccc(C)cc1 (stereo unspecified) ?
PV pol inh: inactive; MbtI inh: inactive; MenB inh: inactive

Results for CSc1ncc(F)c(N(C)C)n1 ?
PV pol inh: inactive; MenB inh: inactive

How did NC(=O)C1CCN(C2CC(=O)N(Cc3ccc(F)cc3)C2=O)CC1 (stereo unspecified) do in these assays?
PV pol inh: inactive; MbtI inh: inactive; MenB inh: inactive

What do the screens show for `CC(C)CNS(=O)(=O)c1ccc2nc(NC(=O)c3ccccn3)sc2c1`?
PV pol inh: inactive; MbtI inh: 68; MenB inh: inactive

Results for CCOC(=O)c1c(-c2cccs2)csc1NC(=O)CN1CCC(C)CC1 ?
PV pol inh: inactive; MbtI inh: inactive; MenB inh: inactive

Results for COC(=O)c1c(-c2cccs2)csc1NC(=O)c1ccc(Cl)cc1 ?
PV pol inh: 67.0

What do the screens show for `CCOCCCNc1n[nH]c(=S)s1`?
PV pol inh: 88; MbtI inh: inactive; MenB inh: inactive

How did COC(=O)c1c(-c2cccs2)csc1NC(=O)c1cccc(Cl)c1 do in these assays?
PV pol inh: 82.0

What do the screens show for `COc1cc(NC(=O)NCC2CCN(Cc3cc(C)ccc3C)CC2)cc(OC)c1`?
PV pol inh: inactive; MbtI inh: inactive; MenB inh: inactive

What do the screens show for `CC1CCCC(C)N1Cn1nc2sc3ccccc3n2c1=S` (stereo unspecified)?
PV pol inh: inactive; MbtI inh: 98; MenB inh: inactive

Results for O=c1[nH]ccc2c(OCc3ccccn3)cccc12 ?
PV pol inh: inactive; MbtI inh: inactive; MenB inh: inactive

How did Cc1cccc(C(=O)N2CCOCC2)c1 do in these assays?
PV pol inh: inactive; MenB inh: inactive

Results for COC(=O)c1c(NC(=O)COc2cc(C)c(Cl)c(C)c2)sc2c1CCCC2 ?
PV pol inh: 90

How did Cc1[nH]n(-c2ccc(Br)cc2)c(=O)c1C1=c2ccccc2=NC1=O do in these assays?
PV pol inh: inactive; MbtI inh: 64.0; MenB inh: inactive

What do the screens show for `CCN(Cc1ccccc1)C(=O)CSc1nc2ncccc2[nH]1`?
PV pol inh: inactive; MbtI inh: inactive; MenB inh: inactive

Results for Cc1nn(-c2ccccc2)c2c1CC1(C(=O)NC(=O)c3ccccc31)C1CCCN21 (stereo unspecified) ?
PV pol inh: 83; MbtI inh: inactive; MenB inh: inactive

What do the screens show for `CCCCNC(=O)CSc1nc(-c2ccc(OC)cc2)cc(C(F)(F)F)n1`?
PV pol inh: inactive

Results for Cc1cc(C)c2oc(-c3cc(N)cc(C)c3O)nc2c1 ?
PV pol inh: inactive; MbtI inh: inactive; MenB inh: inactive

How did Cc1c(Cl)cccc1N1C(=O)CC(Sc2nnnn2-c2ccccc2)C1=O (stereo unspecified) do in these assays?
PV pol inh: inactive; MbtI inh: 98; MenB inh: inactive

Results for CC(C)(C(=O)Nc1ccc2c(c1)OCO2)C(=O)Nc1ccc2c(c1)OCO2 ?
PV pol inh: inactive; MbtI inh: inactive; MenB inh: 41

Results for C=CCn1c(COc2ccccc2)nnc1SC(C)C(=O)Nc1nccs1 (stereo unspecified) ?
PV pol inh: inactive; MbtI inh: inactive; MenB inh: inactive

Results for O=C(CCSc1nnc(-c2ccco2)o1)N1CCOCC1 ?
PV pol inh: inactive; MbtI inh: inactive; MenB inh: inactive

Results for Cc1cc(NC(=O)/C=C/c2ccc(F)cc2)no1 ?
PV pol inh: inactive; MbtI inh: inactive; MenB inh: inactive

How did CC1SC(=S)N(c2ccccc2)C1=O (stereo unspecified) do in these assays?
PV pol inh: inactive; MbtI inh: inactive; MenB inh: inactive

How did NS(=O)(=O)c1cccc(S(=O)(=O)c2ccc(Cl)c(Cl)c2)c1 do in these assays?
PV pol inh: inactive; MbtI inh: 67; MenB inh: inactive

What do the screens show for `Cc1ccc2c(=O)cc(-c3ccccc3C(=O)O)oc2c1`?
PV pol inh: inactive; MbtI inh: inactive; MenB inh: inactive

How did CN1CCC(N(Cc2ccc3c(c2)OCO3)C(=O)c2cn(Cc3ccccc3)c3ccsc23)CC1 do in these assays?
PV pol inh: inactive; MbtI inh: inactive; MenB inh: 23.5

How did COc1ccc(Cl)cc1S(=O)(=O)N1CCC(C(N)=O)(N2CCCCC2)CC1 do in these assays?
PV pol inh: inactive; MbtI inh: inactive; MenB inh: inactive

What do the screens show for `Cn1nc(-c2ccccn2)sc1=S`?
PV pol inh: inactive; MbtI inh: inactive; MenB inh: inactive

What do the screens show for `CC(C)c1nc(=S)[nH][nH]1`?
PV pol inh: 84; MbtI inh: 87; MenB inh: inactive

What do the screens show for `Nc1ccccc1C(=O)N1CCCCCC1`?
PV pol inh: inactive; MbtI inh: inactive; MenB inh: inactive

What do the screens show for `Cc1cccc(-n2c3nc(=O)[nH]c(=O)c-3cc3ccccc32)c1`?
PV pol inh: inactive; MbtI inh: inactive; MenB inh: inactive

Results for CC(=O)n1c(SCC(=O)NC2=NN=C(c3ccc(C)cc3)CS2)nc2ccccc21 ?
PV pol inh: inactive; MbtI inh: inactive; MenB inh: inactive

What do the screens show for `CC(C)n1c(=S)[nH]c2ccccc21`?
PV pol inh: inactive; MbtI inh: inactive; MenB inh: inactive

How did Cc1cc(OC(=O)NC(=O)C(F)(F)F)c(C(C)C)cc1I do in these assays?
PV pol inh: inactive; MenB inh: inactive

What do the screens show for `O=C(CC(=O)Nc1ccccc1)Nc1ccccc1`?
MbtI inh: inactive

What do the screens show for `Cc1ccc2occ(CC(=O)N(Cc3ccccc3Cl)C3CCS(=O)(=O)C3)c2c1` (stereo unspecified)?
PV pol inh: -14

What do the screens show for `NC(=O)CSc1nnc2scc(-c3ccc(Cl)cc3)n12`?
PV pol inh: inactive; MbtI inh: inactive; MenB inh: inactive

What do the screens show for `CCOc1ccc(/C=N/O)cc1`?
PV pol inh: inactive; MbtI inh: inactive; MenB inh: 26

How did O=C1CCC(C(=O)N2CCN(c3ccc(F)cc3)CC2)=NN1 do in these assays?
PV pol inh: inactive; MbtI inh: inactive; MenB inh: inactive

How did Cc1ccc2c(N)c(C(=O)c3ccc4c(c3)OCCO4)sc2n1 do in these assays?
PV pol inh: inactive; MbtI inh: inactive; MenB inh: inactive

What do the screens show for `CCS(=O)(=O)c1ncc(Cl)c(C(=O)NCc2ccccc2)n1`?
PV pol inh: inactive

Results for O=C(OCC1CCNCC1)c1ccc2c(c1)OCO2 ?
PV pol inh: inactive; MbtI inh: inactive; MenB inh: inactive

How did O=c1oc2ccccc2nc1/C=C(\O)c1ccccc1 do in these assays?
PV pol inh: inactive; MbtI inh: inactive; MenB inh: inactive
